Tests used:
Assay in all cases: DAPPL (digital affinity profiling via proximity ligation, sequencing); 10 mM Tris-HCl pH 7.5, 50 mM NaCl, 1 mM DTT, 4% glycerol, room temperature, 30 min; GST-TFs on glutathione beads, 16-mer random dsDNA library, 0.1% formaldehyde crosslink after washing; high values mean tight binding
FLI1 = biological target: T1, FLI1 (Homo sapiens, UniProt Q01543 1-452); details: protein: recombinant; tags: N-terminal GST; dsDNA, one strand shown
T1 sequence: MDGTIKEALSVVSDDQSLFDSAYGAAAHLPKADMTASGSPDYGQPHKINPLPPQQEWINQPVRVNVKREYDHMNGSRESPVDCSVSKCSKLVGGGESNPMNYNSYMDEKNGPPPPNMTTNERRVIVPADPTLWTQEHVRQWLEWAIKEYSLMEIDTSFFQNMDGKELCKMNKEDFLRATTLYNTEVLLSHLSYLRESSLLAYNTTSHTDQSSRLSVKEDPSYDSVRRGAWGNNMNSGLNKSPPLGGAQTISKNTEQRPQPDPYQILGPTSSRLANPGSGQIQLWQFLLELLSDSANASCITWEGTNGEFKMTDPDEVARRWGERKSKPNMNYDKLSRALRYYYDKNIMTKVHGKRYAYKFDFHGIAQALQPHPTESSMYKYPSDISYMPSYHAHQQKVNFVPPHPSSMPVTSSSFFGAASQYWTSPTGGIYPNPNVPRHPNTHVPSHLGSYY
Summary of the method: (§1)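 Pools of DNA-barcoded human transcription factors, expressed in yeast as GST fusions on glutathione beads and combined with a tag-only sample, were incubated with 200 nmole of a 16-mer random double-stranded DNA library. Incubation took 30 min at room temperature in Tris/NaCl/DTT/glycerol buffer and was followed by washing, 0.1% formaldehyde crosslinking, proximity ligation (BsaI/T4 ligase, 1 h, 37 °C), PCR amplification and sequencing on an Illumina NextSeq500. Binding signal is the ratio of a hexamer's read frequency for a factor to its frequency for the tag-only sample.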

ELK1 = biological target: T2, ELK1 (Homo sapiens, UniProt P19419 1-428); details: protein: recombinant; tags: N-terminal GST; dsDNA, one strand shown
T2 sequence: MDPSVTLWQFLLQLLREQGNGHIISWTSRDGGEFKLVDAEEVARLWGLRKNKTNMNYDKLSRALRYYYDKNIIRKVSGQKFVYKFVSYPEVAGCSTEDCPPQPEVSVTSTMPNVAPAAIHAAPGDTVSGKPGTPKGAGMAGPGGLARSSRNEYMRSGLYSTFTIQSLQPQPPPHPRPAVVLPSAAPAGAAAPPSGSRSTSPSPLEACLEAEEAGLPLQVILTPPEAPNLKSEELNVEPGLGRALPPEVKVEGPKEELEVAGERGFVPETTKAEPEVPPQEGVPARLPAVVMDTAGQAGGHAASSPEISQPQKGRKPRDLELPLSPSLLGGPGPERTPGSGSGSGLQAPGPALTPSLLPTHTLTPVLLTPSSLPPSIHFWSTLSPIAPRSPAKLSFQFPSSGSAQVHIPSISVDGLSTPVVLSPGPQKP
Summary of the method: as §1

GABPA = biological target: T3, GABPA (Homo sapiens, UniProt Q06546 1-454); details: protein: recombinant; tags: N-terminal GST; dsDNA, one strand shown
T3 sequence: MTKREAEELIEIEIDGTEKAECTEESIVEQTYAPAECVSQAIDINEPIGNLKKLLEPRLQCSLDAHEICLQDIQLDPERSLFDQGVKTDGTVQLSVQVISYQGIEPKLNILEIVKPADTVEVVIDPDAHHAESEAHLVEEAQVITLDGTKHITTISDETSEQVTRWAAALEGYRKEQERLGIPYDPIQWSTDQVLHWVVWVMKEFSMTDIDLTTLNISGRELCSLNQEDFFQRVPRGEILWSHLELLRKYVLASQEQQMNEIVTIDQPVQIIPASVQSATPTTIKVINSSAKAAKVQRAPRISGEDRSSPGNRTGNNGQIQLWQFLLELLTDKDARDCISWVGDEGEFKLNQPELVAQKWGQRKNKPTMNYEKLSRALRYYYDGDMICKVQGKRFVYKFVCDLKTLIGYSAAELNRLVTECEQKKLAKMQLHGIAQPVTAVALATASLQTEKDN
Summary of the method: as §1

ERG = biological target: T4, ERG (Homo sapiens, UniProt P11308 1-479); details: protein: recombinant; tags: N-terminal GST; dsDNA, one strand shown
T4 sequence: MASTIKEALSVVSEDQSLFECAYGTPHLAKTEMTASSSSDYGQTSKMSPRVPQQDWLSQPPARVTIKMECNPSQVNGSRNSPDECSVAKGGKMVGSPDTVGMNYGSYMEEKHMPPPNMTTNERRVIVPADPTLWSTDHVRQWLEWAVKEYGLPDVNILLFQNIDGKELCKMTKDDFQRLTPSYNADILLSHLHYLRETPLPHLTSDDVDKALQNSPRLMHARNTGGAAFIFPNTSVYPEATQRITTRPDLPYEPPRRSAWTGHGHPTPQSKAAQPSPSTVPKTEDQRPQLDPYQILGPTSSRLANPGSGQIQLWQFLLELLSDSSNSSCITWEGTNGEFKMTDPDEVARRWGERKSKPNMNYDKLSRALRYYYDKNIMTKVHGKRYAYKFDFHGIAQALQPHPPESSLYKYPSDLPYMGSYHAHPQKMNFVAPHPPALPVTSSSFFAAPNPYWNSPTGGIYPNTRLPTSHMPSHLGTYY
Summary of the method: as §1

ELF1 = ELF1 (Homo sapiens, UniProt P32519 1-619); details: protein: recombinant; tags: N-terminal GST; dsDNA, one strand shown
Summary of the method: as §1

EHF = biological target: T5, EHF (Homo sapiens, UniProt Q9NZC4 1-300); details: protein: recombinant; tags: N-terminal GST; dsDNA, one strand shown
T5 sequence: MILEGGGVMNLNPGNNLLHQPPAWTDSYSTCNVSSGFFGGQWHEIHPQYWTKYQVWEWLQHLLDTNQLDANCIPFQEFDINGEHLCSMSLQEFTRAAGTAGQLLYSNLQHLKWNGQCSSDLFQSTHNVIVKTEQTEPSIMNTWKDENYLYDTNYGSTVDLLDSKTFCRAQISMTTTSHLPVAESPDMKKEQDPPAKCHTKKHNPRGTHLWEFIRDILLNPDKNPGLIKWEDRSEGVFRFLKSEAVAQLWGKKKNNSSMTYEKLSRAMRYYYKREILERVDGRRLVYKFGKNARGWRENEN
Summary of the method: as §1

SPI1 = SPI1 (Homo sapiens, UniProt P17947 1-270); details: protein: recombinant; tags: N-terminal GST; dsDNA, one strand shown
Summary of the method: as §1

SPIB = SPIB (Homo sapiens, UniProt Q01892 1-262); details: protein: recombinant; tags: N-terminal GST; dsDNA, one strand shown
Summary of the method: as §1

ELK3 = biological target: T6, ELK3 (Homo sapiens, UniProt P41970 1-407); details: protein: recombinant; tags: N-terminal GST; dsDNA, one strand shown
T6 sequence: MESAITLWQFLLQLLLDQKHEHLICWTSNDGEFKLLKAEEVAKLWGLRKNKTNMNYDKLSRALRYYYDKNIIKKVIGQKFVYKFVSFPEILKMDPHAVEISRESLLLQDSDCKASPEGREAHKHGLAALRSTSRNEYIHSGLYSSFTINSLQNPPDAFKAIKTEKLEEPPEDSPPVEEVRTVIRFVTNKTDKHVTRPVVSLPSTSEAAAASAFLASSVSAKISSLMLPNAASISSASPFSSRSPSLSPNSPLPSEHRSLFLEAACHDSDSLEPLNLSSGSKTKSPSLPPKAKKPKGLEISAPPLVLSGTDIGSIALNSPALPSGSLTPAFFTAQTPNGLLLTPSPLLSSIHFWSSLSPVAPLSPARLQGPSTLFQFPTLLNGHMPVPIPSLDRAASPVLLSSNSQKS
Summary of the method: as §1

FEV = biological target: T7, FEV (Homo sapiens, UniProt Q99581 1-238); details: protein: recombinant; tags: N-terminal GST; dsDNA, one strand shown
T7 sequence: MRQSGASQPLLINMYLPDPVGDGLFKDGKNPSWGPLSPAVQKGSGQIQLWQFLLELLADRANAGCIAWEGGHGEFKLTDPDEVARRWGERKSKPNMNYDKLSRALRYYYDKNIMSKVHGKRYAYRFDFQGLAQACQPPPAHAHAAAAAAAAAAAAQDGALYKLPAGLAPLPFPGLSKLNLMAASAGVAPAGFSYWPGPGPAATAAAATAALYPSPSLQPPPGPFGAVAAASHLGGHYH
Summary of the method: as §1

ETV5 = ETV5 (Homo sapiens, UniProt P41161 1-510); details: protein: recombinant; tags: N-terminal GST; dsDNA, one strand shown
Summary of the method: as §1

HSF1 = HSF1 (Homo sapiens, UniProt Q00613 1-529); details: protein: recombinant; tags: N-terminal GST; chain copies: 3; dsDNA, one strand shown
Summary of the method: as §1

SPIC = biological target: T8, SPIC (Homo sapiens, UniProt Q8N5J4 1-248); details: protein: recombinant; tags: N-terminal GST; dsDNA, one strand shown
T8 sequence: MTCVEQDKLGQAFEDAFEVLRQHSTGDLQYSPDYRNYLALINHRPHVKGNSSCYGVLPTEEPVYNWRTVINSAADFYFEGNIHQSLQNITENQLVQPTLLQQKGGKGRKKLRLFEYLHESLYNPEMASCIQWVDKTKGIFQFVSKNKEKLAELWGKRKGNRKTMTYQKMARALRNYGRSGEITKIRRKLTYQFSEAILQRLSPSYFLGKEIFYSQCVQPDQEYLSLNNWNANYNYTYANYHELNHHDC
Summary of the method: as §1

ELF4 = ELF4 (Homo sapiens, UniProt Q99607 1-663); details: protein: recombinant; tags: N-terminal GST; dsDNA, one strand shown
Summary of the method: as §1

ELK4 = biological target: T9, ELK4 (Homo sapiens, UniProt P28324-2 1-405); details: protein: recombinant; tags: N-terminal GST; dsDNA, one strand shown
T9 sequence: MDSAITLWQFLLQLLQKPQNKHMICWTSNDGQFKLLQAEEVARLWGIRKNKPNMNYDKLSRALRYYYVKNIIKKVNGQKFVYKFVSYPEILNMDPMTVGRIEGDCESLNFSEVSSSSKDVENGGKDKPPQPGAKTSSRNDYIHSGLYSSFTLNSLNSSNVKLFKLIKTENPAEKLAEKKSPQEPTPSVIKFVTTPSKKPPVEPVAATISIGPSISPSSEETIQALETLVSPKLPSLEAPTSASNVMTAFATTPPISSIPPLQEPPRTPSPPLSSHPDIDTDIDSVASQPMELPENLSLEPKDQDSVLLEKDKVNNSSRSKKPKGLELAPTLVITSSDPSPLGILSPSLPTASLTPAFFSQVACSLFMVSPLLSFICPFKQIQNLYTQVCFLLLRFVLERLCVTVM
Summary of the method: as §1

ETV2 = biological target: T10, ETV2 (Homo sapiens, UniProt O00321 1-342); details: protein: recombinant; tags: N-terminal GST; dsDNA, one strand shown
T10 sequence: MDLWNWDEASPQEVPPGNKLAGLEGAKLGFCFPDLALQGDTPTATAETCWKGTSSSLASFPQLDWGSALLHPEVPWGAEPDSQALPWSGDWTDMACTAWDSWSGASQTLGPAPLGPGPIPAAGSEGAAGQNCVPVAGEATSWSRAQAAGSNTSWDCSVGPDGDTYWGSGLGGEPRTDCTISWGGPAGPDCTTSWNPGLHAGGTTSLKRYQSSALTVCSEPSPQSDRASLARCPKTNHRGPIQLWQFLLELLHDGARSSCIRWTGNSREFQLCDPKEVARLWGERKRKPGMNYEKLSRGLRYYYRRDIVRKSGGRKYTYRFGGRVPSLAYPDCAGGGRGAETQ
Summary of the method: as §1

ELF3 = biological target: T11, ELF3 (Homo sapiens, UniProt P78545 1-371); details: protein: recombinant; tags: N-terminal GST; dsDNA, one strand shown
T11 sequence: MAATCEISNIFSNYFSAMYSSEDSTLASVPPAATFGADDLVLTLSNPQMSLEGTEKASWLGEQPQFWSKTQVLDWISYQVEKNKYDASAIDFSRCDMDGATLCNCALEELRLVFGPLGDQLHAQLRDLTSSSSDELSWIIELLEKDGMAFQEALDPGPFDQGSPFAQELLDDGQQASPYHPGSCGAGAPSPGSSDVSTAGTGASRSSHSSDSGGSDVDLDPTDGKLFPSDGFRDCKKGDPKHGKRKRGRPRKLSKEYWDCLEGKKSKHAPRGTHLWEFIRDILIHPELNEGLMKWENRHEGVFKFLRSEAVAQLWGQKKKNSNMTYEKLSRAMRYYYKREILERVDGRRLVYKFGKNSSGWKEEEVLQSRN
Summary of the method: as §1

CRX = CRX (Homo sapiens, UniProt O43186 1-299); details: protein: recombinant; tags: N-terminal GST; dsDNA, one strand shown
Summary of the method: as §1

ETV1 = ETV1 (Homo sapiens, UniProt P50549 1-477); details: protein: recombinant; tags: N-terminal GST; dsDNA, one strand shown
Summary of the method: as §1

Sequence of CRX (O43186 whole entry): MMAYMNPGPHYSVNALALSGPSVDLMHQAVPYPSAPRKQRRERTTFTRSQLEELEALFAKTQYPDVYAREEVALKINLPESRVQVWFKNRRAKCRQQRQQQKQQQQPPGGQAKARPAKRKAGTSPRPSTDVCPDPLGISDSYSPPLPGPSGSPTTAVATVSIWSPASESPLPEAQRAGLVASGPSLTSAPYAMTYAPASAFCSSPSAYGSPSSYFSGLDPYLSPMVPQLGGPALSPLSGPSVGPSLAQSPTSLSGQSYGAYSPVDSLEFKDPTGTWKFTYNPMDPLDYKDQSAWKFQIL
Sequence of ELF4 (Q99607 whole entry): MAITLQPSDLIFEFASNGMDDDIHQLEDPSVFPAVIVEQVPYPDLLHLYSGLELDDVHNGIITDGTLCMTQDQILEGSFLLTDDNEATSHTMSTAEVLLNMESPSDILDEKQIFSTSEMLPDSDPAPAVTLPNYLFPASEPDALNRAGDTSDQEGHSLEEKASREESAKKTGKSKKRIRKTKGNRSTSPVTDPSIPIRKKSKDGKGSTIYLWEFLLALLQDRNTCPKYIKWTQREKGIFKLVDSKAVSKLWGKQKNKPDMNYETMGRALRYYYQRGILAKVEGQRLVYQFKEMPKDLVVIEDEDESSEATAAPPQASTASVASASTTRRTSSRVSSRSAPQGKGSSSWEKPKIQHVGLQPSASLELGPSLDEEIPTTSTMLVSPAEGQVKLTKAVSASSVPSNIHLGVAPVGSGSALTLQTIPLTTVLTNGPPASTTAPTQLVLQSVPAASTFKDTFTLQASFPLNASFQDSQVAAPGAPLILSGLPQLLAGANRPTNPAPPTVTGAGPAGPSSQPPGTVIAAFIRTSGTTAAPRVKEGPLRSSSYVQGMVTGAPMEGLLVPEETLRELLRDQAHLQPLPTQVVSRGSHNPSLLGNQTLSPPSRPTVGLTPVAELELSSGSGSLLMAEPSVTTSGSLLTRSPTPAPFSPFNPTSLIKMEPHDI
Sequence of ELF1 (P32519 whole entry): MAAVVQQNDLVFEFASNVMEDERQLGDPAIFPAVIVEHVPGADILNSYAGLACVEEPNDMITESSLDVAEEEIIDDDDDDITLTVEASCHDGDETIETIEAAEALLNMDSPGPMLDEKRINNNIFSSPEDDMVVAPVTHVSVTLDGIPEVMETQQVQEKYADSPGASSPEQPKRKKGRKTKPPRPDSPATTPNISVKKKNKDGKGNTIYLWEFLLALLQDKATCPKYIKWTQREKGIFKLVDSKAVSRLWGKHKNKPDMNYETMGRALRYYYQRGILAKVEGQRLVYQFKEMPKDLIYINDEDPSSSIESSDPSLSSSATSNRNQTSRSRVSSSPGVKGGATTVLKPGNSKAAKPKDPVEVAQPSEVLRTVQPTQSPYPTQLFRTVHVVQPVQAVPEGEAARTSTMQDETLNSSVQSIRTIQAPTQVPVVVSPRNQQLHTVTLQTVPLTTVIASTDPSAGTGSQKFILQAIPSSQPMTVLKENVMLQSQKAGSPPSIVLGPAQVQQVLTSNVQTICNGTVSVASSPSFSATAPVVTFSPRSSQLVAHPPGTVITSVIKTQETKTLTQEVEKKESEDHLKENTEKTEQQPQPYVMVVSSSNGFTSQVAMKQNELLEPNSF
Sequence of HSF1 (Q00613 whole entry): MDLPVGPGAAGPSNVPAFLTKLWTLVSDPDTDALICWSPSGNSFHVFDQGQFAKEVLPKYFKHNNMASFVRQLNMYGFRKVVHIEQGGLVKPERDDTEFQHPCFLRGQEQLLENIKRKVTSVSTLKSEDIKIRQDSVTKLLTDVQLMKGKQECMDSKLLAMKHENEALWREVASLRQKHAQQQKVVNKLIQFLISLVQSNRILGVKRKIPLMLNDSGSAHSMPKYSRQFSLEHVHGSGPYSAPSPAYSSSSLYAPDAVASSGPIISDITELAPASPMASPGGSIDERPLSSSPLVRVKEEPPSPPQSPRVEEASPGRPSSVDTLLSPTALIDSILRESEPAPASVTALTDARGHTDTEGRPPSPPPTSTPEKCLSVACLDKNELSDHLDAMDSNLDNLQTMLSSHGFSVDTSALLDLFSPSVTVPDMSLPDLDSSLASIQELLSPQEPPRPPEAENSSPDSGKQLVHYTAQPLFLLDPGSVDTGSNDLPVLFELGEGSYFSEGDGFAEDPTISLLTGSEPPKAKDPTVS
Sequence of ETV1 (P50549 whole entry): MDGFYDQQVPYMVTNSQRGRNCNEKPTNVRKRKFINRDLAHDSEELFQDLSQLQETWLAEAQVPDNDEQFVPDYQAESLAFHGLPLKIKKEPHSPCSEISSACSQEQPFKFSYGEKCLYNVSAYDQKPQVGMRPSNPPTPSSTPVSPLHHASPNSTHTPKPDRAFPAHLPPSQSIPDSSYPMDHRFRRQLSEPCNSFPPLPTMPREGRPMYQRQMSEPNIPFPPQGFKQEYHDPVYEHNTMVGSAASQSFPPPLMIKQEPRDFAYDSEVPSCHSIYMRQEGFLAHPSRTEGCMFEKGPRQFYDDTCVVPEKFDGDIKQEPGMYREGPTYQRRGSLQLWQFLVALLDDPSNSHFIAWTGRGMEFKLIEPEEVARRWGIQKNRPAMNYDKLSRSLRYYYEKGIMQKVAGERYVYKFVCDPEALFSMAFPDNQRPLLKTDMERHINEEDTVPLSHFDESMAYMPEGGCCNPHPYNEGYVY
Sequence of ETV5 (P41161 whole entry): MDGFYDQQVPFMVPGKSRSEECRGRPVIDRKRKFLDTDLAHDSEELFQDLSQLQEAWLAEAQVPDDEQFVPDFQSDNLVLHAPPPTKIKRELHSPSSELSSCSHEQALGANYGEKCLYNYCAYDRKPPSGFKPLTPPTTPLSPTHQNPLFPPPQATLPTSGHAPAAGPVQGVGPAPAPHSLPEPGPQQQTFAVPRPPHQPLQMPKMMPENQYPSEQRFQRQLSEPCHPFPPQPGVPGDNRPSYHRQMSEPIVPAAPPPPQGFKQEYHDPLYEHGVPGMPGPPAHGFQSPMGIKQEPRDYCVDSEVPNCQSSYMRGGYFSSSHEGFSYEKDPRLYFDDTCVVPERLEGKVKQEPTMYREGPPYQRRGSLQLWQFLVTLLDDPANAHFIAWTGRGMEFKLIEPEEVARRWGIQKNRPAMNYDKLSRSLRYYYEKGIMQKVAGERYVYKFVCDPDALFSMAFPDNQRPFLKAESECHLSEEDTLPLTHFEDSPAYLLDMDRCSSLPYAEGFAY
Sequence of SPIB (Q01892 whole entry): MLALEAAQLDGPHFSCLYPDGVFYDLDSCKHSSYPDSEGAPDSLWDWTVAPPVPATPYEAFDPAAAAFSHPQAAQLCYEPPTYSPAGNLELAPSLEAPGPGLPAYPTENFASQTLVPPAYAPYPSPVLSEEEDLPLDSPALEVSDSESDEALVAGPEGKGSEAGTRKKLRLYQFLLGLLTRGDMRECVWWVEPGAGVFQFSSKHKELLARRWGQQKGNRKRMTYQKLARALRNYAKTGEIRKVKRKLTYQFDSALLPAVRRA

Q: For CTACTT, which binding signal (FLI1) is on record?
A: 1.85 fold enrichment (6-mer frequency, TF over GST control)

Q: And the binding signal (ELK1)?
A: 1.77 fold enrichment (6-mer frequency, TF over GST control)

Q: What about the binding signal (GABPA) of the same sequence?
A: 1.72 fold enrichment (6-mer frequency, TF over GST control)

Q: What about the binding signal (ERG) of the same sequence?
A: 1.96 fold enrichment (6-mer frequency, TF over GST control)

Q: What about the binding signal (ELF1) of the same sequence?
A: 1.85 fold enrichment (6-mer frequency, TF over GST control)

Q: What about the binding signal (EHF) of the same sequence?
A: 1.92 fold enrichment (6-mer frequency, TF over GST control)

Q: And the binding signal (SPI1)?
A: 2.05 fold enrichment (6-mer frequency, TF over GST control)

Q: And the binding signal (SPIB)?
A: 1.96 fold enrichment (6-mer frequency, TF over GST control)

Q: What about the binding signal (ELK3) of the same sequence?
A: 1.88 fold enrichment (6-mer frequency, TF over GST control)

Q: And the binding signal (FEV)?
A: 2.08 fold enrichment (6-mer frequency, TF over GST control)

Q: And the binding signal (ETV5)?
A: 1.78 fold enrichment (6-mer frequency, TF over GST control)

Q: And the binding signal (HSF1)?
A: 1.44 fold enrichment (6-mer frequency, TF over GST control)

Q: What about the binding signal (SPIC) of the same sequence?
A: 1.89 fold enrichment (6-mer frequency, TF over GST control)

Q: And the binding signal (ELF4)?
A: 1.82 fold enrichment (6-mer frequency, TF over GST control)

Q: What about the binding signal (ELK4) of the same sequence?
A: 1.87 fold enrichment (6-mer frequency, TF over GST control)

Q: And the binding signal (ETV2)?
A: 1.84 fold enrichment (6-mer frequency, TF over GST control)

Q: And the binding signal (ELF3)?
A: 1.89 fold enrichment (6-mer frequency, TF over GST control)

Q: And the binding signal (CRX)?
A: 1.78 fold enrichment (6-mer frequency, TF over GST control)

Q: What about the binding signal (ETV1) of the same sequence?
A: 1.89 fold enrichment (6-mer frequency, TF over GST control)
